According to PubChem BioAssay (NCI):
About 79,000 compounds went through this panel and 15% of them were active in at least one assay; those are over-represented in the sample as a whole. Unmarked numbers belong to inactive results. Active and inactive are the calls of the source. Cut-off read from the data, not from the text of the source: active = growth inhibition above about 70%; inactive = the rest.

Key:
[1] = NCI Yeast Anticancer Drug Screen. Data for the rad50 strain (AID 155);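 note: 0% = growth of vehicle-only cultures of the same strain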; conditions: S. cerevisiae rad50 strain growth inhibition; at 50.0 µM; hits give high values
Outline: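 Readout: growth inhibition relative to vehicle-treated cultures. Compound exposure was carried out in a genetically defined yeast strain deficient in DNA damage repair.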

[2] = NCI Yeast Anticancer Drug Screen. Data for the mec2-1 strain (AID 157); conditions: S. cerevisiae mec2-1 strain, at 50.0 µM, hits give high values
Outline: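 mec2-1 yeast strain, carrying an alteration in DNA damage repair or cell cycle control, was exposed to compounds; growth inhibition was measured relative to vehicle-treated controls.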

[3] = NCI Yeast Anticancer Drug Screen. Data for the sgs1 mgt1 strain (AID 161);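 note: 0% = growth of cultures given vehicle only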; conditions: S. cerevisiae sgs1 mgt1 strain, at 50.0 µM, hits give high values
Outline: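 This yeast growth screen uses a strain with defined DNA-repair lesions; compound-treated growth is compared with vehicle-treated growth.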

[4] = NCI Yeast Anticancer Drug Screen. Data for the cln2 rad14 strain (AID 165);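 note: 0% = growth equal to vehicle treated cultures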; conditions: S. cerevisiae cln2 rad14 strain, at 50.0 µM, hits give high values
Outline: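 Yeast carrying cln2 and rad14 alterations (cell cycle control and DNA damage repair) were exposed to compounds. Growth inhibition was measured against vehicle-treated controls.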

[5] = NCI Yeast Anticancer Drug Screen. Data for the bub3 strain (AID 167); conditions: S. cerevisiae bub3 mutant strain, at 50.0 µM, hits give high values
Outline: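 Readout: yeast growth inhibition, expressed relative to vehicle-only wells. The test organism is a mutant strain from a panel with lesions in DNA repair or checkpoint genes.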

[6] = NCI Yeast Anticancer Drug Screen. Data for the mlh1 rad18 strain (AID 175); conditions: S. cerevisiae mlh1 rad18 strain growth inhibition; at 50.0 µM; hits give high values
Outline: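 Growth inhibition of the yeast strain was measured after compound exposure and expressed relative to vehicle-treated controls. The strain carries defined defects in DNA damage repair.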

SMILES	growth inhibition [1]	growth inhibition [2]	growth inhibition [3]	growth inhibition [4]	growth inhibition [5]	growth inhibition [6]
O=[N+]([O-])c1cc(Cl)c(Cl)c([N+](=O)[O-])c1Cl	-7.05%	-18.3%	6.4%	-23.8%	-1.95%	6.8%
O=NN(CCCl)C(=O)O	5.55%	-9.05%	-5.25%	-42.8%	10.9%	11.9%
O=C(Cl)OC1CS(=O)(=O)CC1O (stereo not drawn)	-6.6%	1%	-2.5%	-34.6%	4.45%	0.25%
O=NNc1cncc(NN=O)n1	-37.9%	1.1%	-2.8%	-14.9%	-4.95%	3.75%
Cc1ccc(O)cc1C	9.95%	14.1%	26%	26.8%	3.75%	7.95%
OC1(c2ccccc2)C2CCN(CC2)C1CN1CCOCC1 (stereo not drawn)	-23.6%	-30.7%	-20.6%	4.05%	13.3%	7.95%
ClC1CC2CC1C1CNCC21 (stereo not drawn)	-15.2%	-14.6%	-4.05%	-15.8%	-1.05%	-21%
O=C(Nc1cccc(S(=O)(=O)F)c1)/C(=C/c1ccc([N+](=O)[O-])cc1)c1ccccc1	88.5% (active)	86% (active)	86.7% (active)	79.2% (active)	81.2% (active)	88.2% (active)
CC(C)c1cc(C(C)C)c(S(=O)(=O)N=[N+]=[N-])c(C(C)C)c1	12.6%	-0.8%	-31.4%	-8.3%	-16.9%	-7.95%
CC(=O)CC(C)C(=O)O (stereo not drawn) (tested in a mixture with another compound)	-5.9%	-11%	-16.6%	-6.55%	-5.6%	-20.6%
CC(Cc1ccc(O)cc1)NCC(O)c1cc(O)cc(O)c1 (stereo not drawn)	9.65%	13.2%	6.95%	-8.45%	16.4%	6.55%
Cc1ncc(CNC(=O)N(CCCl)N=O)c(N)n1	0.45%	-6.8%	6.3%	-10.2%	-4.2%	32.1%
O=[As](c1ccccc1Br)(c1ccccc1Br)c1ccccc1Br	70%	19.2%	58.7%	13.4%	22.2%	20.9%
COc1ccc(OC)c(CCc2cc(OC)ccc2OC)c1	-7.85%	-13.2%	-9.95%	-40.1%	13.2%	-28%
CCOC(=O)C(Cc1ccc(N(CCCl)CCCl)cc1)NC(=O)C(C)NC(C)=O (stereo not drawn)	0.45%	-7.3%	-15.5%	15.7%	-0.6%	7%
CN(C)P1(=O)OCC(C(C)(C)C)CN1c1ccccc1 (stereo not drawn)	-6.6%	2.95%	-2.8%	-22.2%	-12.9%	-14.3%
c1ccc2c3c(ccc2c1)NC1CCCN1C3 (stereo not drawn)	21.8%	6.65%	-0.85%	-38.8%	-8.6%	12.2%
Cc1ccc2[nH]cc(CCN)c2c1	-5.9%	-53.1%	-5.4%	21.8%	-19.8%	-27.5%
